Assay results reported in PubChem BioAssay (EPA / NIEHS).
Results filed as inconclusive are left out. The source made the active and inactive calls. The calls were made as follows, unless noted: active = hit-call score of the fitted dose curve at least 0.9, where 1 is the maximum; inconclusive = response in the unintended direction; inactive = score below 0.9.

Assays:
[1] = ATG_TAL_CIS: Attagene CIS-FACTORIAL HepG2 Assay for human TAL Basal Promoter (AID 2282966; active = hit-call score of the fitted dose curve at least 0.9, where 1 is the maximum; inactive = score below 0.9;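 also: background control endpoint measuring basal TAL promoter reporter mRNA not a specific factor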); conditions: HepG2 Attagene cis-factorial TAL promoter reporter; actives raise or lower the signal
Method in brief: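 HepG2 cells were transiently transfected with promoter-driven multiplexed reporter units and dosed for 24 h. Reporter mRNA was measured by RT-PCR with capillary electrophoresis fluorescence; bidirectional fits used DMSO as baseline, serving as a background control.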

[2] = ATG_TGFb_CIS: Attagene CIS-FACTORIAL HepG2 Assay for human Transforming Growth Factor (TGF) (AID 2282967; active = hit-call score of the fitted dose curve at least 0.9, where 1 is the maximum; inactive = score below 0.9); conditions: HepG2 Attagene CIS TGFb reporter, mRNA transcription; actives raise or lower the signal
Method in brief: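 HepG2 cells transiently transfected with cis-promoter-driven multiplexed reporter units; 24 h compound exposure. Reporter mRNA measured by RT-PCR, 6-FAM labeling, HpaI digestion and capillary electrophoresis; bidirectional fit versus DMSO baseline.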

[3] = ATG_VDRE_CIS: Attagene CIS-FACTORIAL HepG2 Assay for human Vitamin D Receptor Element (VDRE) (AID 2282968; active = hit-call score of the fitted dose curve at least 0.9, where 1 is the maximum; inactive = score below 0.9); conditions: HepG2 VDRE cis-reporter transcription, actives raise or lower the signal
Method in brief: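 HepG2 cells transiently transfected with cis-element reporter units, dosed 24 h; reporter mRNA measured by RT-PCR, 6-FAM labeling, HpaI digestion and capillary electrophoresis. Activity fitted bidirectionally against DMSO baseline.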

[4] = target: Nuclear receptor subfamily 1 group I member 3 (Homo sapiens) (UniProt Q14994); assay: ATG_CAR_TRANS: Attagene TRANS-FACTORIAL HepG2 Assay for human Constitutive Androstane Receptor (CAR) (AID 2282969); conditions: HepG2 Attagene TRANS-FACTORIAL CAR reporter;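 also: activators raise reporter mRNA above DMSO so AC50 marks induction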
Method in brief: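 HepG2 cells transiently transfected with multiplexed GAL4-UAS reporter units expressing chimeric NR-Gal4 proteins; compound exposure 24 h. Reporter mRNA measured by RT-PCR, 6-FAM labelling, HpaI digestion and capillary electrophoresis; gain-of-signal fitted against DMSO baseline.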

[5] = target: Estrogen receptor (Homo sapiens) (UniProt P03372); assay: ATG_ERa_TRANS: Attagene TRANS-FACTORIAL HepG2 Assay for human Estrogen Receptor alpha (ERa) (AID 2282970); conditions: HepG2 Attagene TRANS ERa GAL4 reporter, mRNA
Method in brief: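 HepG2 cells transiently transfected with multiplexed GAL4-UAS reporter units; ERa activity read via exogenous chimeric NR-Gal4 protein. After 24 hour compound exposure, reporter mRNA measured by RT-PCR with 6-FAM labelling and capillary electrophoresis; gain-of-signal fitted relative to DMSO.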

[6] = target: Steroid hormone receptor ERR1 (Homo sapiens) (UniProt P11474); assay: ATG_ERRa_TRANS: Attagene TRANS-FACTORIAL HepG2 Assay for human Estrogen-Related Receptor alpha (ERRa) (AID 2282971); conditions: HepG2 Attagene TRANS reporter, ERRa transactivation
Method in brief: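 HepG2 cells transiently transfected with multiplexed GAL4-UAS reporter units reading chimeric ERRa-Gal4 activity; 24 h compound exposure. Reporter mRNA measured by RT-PCR, 6-FAM labelling, HpaI digest and capillary electrophoresis; gain of signal fitted versus DMSO baseline.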

[7] = target: X-box-binding protein 1 (Homo sapiens) (UniProt P17861); assay: ATG_Xbp1_CIS: Attagene CIS-FACTORIAL HepG2 Assay for human X-box Binding Protein 1 (XBP1) (AID 2282972; active = hit-call score of the fitted dose curve at least 0.9, where 1 is the maximum; inactive = score below 0.9); conditions: HepG2 XBP1 cis-element reporter, Attagene multiplex; actives raise or lower the signal
Method in brief: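 HepG2 cells transiently transfected with cis-regulated multiple reporter transcription units; endogenous transcription factor activity measured 24 hours after chemical dosing. Reporter mRNA quantified by RT-PCR, 6-FAM primer extension, HpaI digestion and capillary electrophoresis; bidirectional fitting versus DMSO.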

[8] = ATG_M_19_TRANS: Attagene TRANS-FACTORIAL HepG2 Assay for M19 Transcription Factor (Internal Marker) (AID 2282974); conditions: HepG2 Attagene TRANS-FACTORIAL M19 internal marker reporter
Method in brief: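 Transfected HepG2 (GAL4-UAS MRTUs), 24 h compound, TriZol RNA, DNase-treated RT, reporter PCR, FAM label, HpaI digest, CE fluorescence; gain vs DMSO.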

[9] = ATG_GAL4_TRANS: Attagene TRANS-FACTORIAL HepG2 Assay for GAL4 (Internal Marker) (AID 2282976); conditions: HepG2 Attagene TRANS GAL4 internal marker reporter
Method in brief: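 HepG2 cells transiently transfected with multiplexed GAL4-UAS reporter constructs were dosed for 24 h. Reporter mRNA was measured by RT-PCR, 6-FAM primer extension, HpaI digestion and capillary electrophoresis, and gain of signal was fitted relative to DMSO.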

[10] = target: Glucocorticoid receptor (Homo sapiens) (UniProt P04150); assay: ATG_GR_TRANS: Attagene TRANS-FACTORIAL HepG2 Assay for human Glucocorticoid Receptor (GR) (AID 2282978); conditions: HepG2 Attagene TRANS GR reporter, mRNA transcription;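 also: activators score as hits since higher reporter transcript over DMSO is fitted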
Method in brief: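 After 24 h incubation with test chemical, transfected HepG2 cells were lysed for RNA; reporter cDNA was amplified, FAM-labelled, HpaI-digested and sized on a capillary analyser. Signal gain relative to DMSO was scored.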

[11] = target: Bile acid receptor (Homo sapiens) (UniProt Q96RI1); assay: ATG_FXR_TRANS: Attagene TRANS-FACTORIAL HepG2 Assay for Farnesoid X Receptor (FXR) (AID 2282979); conditions: HepG2 Attagene TRANS FXR-GAL4 reporter transcription;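 also: hits raise reporter mRNA above DMSO so AC50 marks FXR activation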
Method in brief: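 HepG2 cells transiently transfected with reporter constructs in which a chimeric FXR-GAL4 protein drives a GAL4-UAS reporter; 24 h compound exposure. Reporter mRNA measured by RT-PCR, FAM labelling, HpaI digestion and capillary electrophoresis; gain-of-signal versus DMSO.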

[12] = target: Oxysterols receptor LXR-alpha (Homo sapiens) (UniProt Q13133); assay: ATG_LXRa_TRANS: Attagene TRANS-FACTORIAL HepG2 Assay for human Liver X Receptor alpha (LXRa) (AID 2282980); conditions: HepG2 Attagene TRANS reporter, LXRa transactivation
Method in brief: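 HepG2 cells were transiently transfected with multiplexed reporter units driven by chimeric LXRa–GAL4 fusion proteins, then dosed for 24 h. Reporter mRNA was quantified by RT-PCR, fluorescent labelling and capillary electrophoresis; gain of signal fitted against DMSO baseline.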

[13] = target: Hepatocyte nuclear factor 4-alpha (Homo sapiens) (UniProt P41235); assay: ATG_HNF4a_TRANS: Attagene TRANS-FACTORIAL HepG2 Assay for human Hepatocyte Nuclear Factor 4 alpha (HNF4a) (AID 2282982); conditions: HepG2 HNF4a transactivation reporter, mRNA readout
Method in brief: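 HepG2 cells transiently transfected with multiplexed GAL4-UAS reporter units responsive to chimeric NR-GAL4 proteins; compound exposure 24 h. Reporter mRNA quantified by RT-PCR, 6-FAM labelling, HpaI digestion and capillary electrophoresis; gain of signal versus DMSO baseline.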

[14] = ATG_M_06_TRANS: Attagene TRANS-FACTORIAL HepG2 Assay for M06 Transcription Factor (Internal Marker) (AID 2282983); conditions: HepG2 Attagene TRANS M06 internal marker reporter;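 also: reporter transcript level by RT-PCR then capillary electrophoresis fluorescence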
Method in brief: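 HepG2 cells transiently transfected with multiplexed GAL4-UAS reporter transcription units; after 24 h compound exposure, reporter mRNA measured by RT-PCR, FAM-labelled primer extension, HpaI digestion and capillary electrophoresis. Gain-of-signal fitted versus DMSO baseline; background control readout.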

[15] = ATG_M_32_TRANS: Attagene TRANS-FACTORIAL HepG2 Assay for M32 Transcription Factor (Internal Marker) (AID 2282984); conditions: HepG2 Attagene TRANS M32 internal marker reporter
Method in brief: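 HepG2 cells transiently transfected with multiple GAL4-UAS reporter transcription units, dosed for 24 hours; reporter mRNA quantified by RT-PCR, 6-FAM primer extension, HpaI digestion and capillary electrophoresis. Gain-of-signal fitted versus DMSO baseline; internal background-control marker.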

[16] = target: Nuclear receptor subfamily 4 group A member 2 (Homo sapiens) (UniProt P43354); assay: ATG_NURR1_TRANS: Attagene TRANS-FACTORIAL HepG2 Assay for human Nuclear Receptor Related Protein 1 (NURR1) (AID 2282985); conditions: HepG2 Attagene TRANS reporter, mRNA readout
Method in brief: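 HepG2 cells transiently transfected with GAL4-UAS reporter units and chimeric NR-Gal4 constructs; chemical exposure 24 h. Reporter mRNA quantified by RT-PCR, fluorescent labelling and capillary electrophoresis; gain of signal fitted relative to DMSO baseline.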

[17] = target: Transcriptional activator Myb (Homo sapiens) (UniProt P10242); assay: ATG_Myb_CIS: Attagene CIS-FACTORIAL HepG2 Assay for human Myeloblastosis (Myb) Proto-Oncogene Transcription Factor (AID 2282986; active = hit-call score of the fitted dose curve at least 0.9, where 1 is the maximum; inactive = score below 0.9); conditions: HepG2 Attagene CIS-FACTORIAL Myb reporter transcription; actives raise or lower the signal
Method in brief: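 After 24 h of compound dosing, total RNA from transfected HepG2 cells is reverse-transcribed and the reporter sequences amplified, labeled and separated by capillary electrophoresis. Values come from bidirectional fitting against DMSO.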

[18] = target: Nuclear respiratory factor 1 (Homo sapiens) (UniProt Q16656); assay: ATG_NRF1_CIS: Attagene CIS-FACTORIAL HepG2 Assay for human Nuclear Respiratory Factor 1 (NRF1) Orphan Gene (AID 2282987; active = hit-call score of the fitted dose curve at least 0.9, where 1 is the maximum; inactive = score below 0.9); conditions: HepG2 NRF1 cis-element reporter, Attagene multiplex; actives raise or lower the signal
Method in brief: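 Measured: fluorescent reporter-specific RT-PCR products from transfected HepG2 cells, separated by capillary electrophoresis. Exposure lasted 24 h. Analysis used bidirectional curve fitting with DMSO as negative control.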

[19] = ATG_NFI_CIS: Attagene CIS-FACTORIAL HepG2 Assay for human Nuclear Factor I (NFI) (AID 2282989; active = hit-call score of the fitted dose curve at least 0.9, where 1 is the maximum; inactive = score below 0.9); conditions: HepG2 cis-regulatory reporter, NFI response element transcription; actives raise or lower the signal
Method in brief: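 HepG2 cells transiently transfected with cis-element-driven multiplexed reporter transcription units, dosed for 24 h. Reporter mRNA quantified by RT-PCR, fluorescent labelling, HpaI digestion and capillary electrophoresis; bidirectional fit versus DMSO baseline.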

[20] = target: Oxysterols receptor LXR-beta (Homo sapiens) (UniProt P55055); assay: ATG_LXRb_TRANS: Attagene TRANS-FACTORIAL HepG2 Assay for human Liver X Receptor beta (LXRb) (AID 2282981); conditions: HepG2 Attagene TRANS GAL4-LXRb reporter, mRNA
Method in brief: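 HepG2 cells transiently transfected with multiple reporter transcription units carrying chimeric NR-Gal4 proteins acting on GAL4-UAS reporters; compound exposure 24 h. Reporter mRNA quantified by RT-PCR, 6-FAM labelling, HpaI digestion and capillary electrophoresis; gain of signal versus DMSO.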

Measured: outcome

Chain of Nuclear respiratory factor 1 (Homo sapiens) (Q16656 whole entry, looked up): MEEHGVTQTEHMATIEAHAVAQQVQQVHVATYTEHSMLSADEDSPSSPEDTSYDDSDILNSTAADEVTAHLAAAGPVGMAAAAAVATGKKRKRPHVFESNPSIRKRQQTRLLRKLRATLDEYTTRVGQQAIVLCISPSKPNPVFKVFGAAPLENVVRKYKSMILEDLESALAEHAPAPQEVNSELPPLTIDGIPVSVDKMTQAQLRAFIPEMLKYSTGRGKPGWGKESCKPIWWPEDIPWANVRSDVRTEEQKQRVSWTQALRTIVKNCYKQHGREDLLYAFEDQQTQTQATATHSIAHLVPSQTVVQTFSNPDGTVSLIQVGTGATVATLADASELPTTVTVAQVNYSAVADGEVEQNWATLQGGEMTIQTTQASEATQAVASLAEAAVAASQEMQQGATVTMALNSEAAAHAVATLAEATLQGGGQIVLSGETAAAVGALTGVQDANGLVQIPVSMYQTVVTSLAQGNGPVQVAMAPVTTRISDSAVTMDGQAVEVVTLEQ
Chain of Glucocorticoid receptor (Homo sapiens) (P04150 whole entry, looked up): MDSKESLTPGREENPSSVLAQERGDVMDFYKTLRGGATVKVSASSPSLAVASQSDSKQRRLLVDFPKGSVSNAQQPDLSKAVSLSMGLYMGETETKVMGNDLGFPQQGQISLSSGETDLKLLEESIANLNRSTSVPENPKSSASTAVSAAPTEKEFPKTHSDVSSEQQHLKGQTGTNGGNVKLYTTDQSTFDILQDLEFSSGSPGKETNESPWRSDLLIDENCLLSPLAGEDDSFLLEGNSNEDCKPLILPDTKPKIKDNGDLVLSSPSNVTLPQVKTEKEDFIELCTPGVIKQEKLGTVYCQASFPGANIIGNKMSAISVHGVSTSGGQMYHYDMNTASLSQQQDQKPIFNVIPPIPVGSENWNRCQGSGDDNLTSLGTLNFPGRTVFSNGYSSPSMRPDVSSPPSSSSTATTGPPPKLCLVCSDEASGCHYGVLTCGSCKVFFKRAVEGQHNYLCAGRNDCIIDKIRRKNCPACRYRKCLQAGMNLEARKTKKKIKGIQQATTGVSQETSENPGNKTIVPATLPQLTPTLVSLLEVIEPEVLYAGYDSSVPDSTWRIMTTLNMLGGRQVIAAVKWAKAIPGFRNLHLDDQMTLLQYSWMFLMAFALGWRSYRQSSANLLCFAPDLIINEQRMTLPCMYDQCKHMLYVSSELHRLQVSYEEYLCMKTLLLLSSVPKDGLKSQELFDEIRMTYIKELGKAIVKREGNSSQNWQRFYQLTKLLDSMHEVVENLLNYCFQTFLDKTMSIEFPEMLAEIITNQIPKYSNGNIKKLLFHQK
Chain of Nuclear receptor subfamily 1 group I member 3 (Homo sapiens) (Q14994 whole entry, looked up, the tested form may be a part): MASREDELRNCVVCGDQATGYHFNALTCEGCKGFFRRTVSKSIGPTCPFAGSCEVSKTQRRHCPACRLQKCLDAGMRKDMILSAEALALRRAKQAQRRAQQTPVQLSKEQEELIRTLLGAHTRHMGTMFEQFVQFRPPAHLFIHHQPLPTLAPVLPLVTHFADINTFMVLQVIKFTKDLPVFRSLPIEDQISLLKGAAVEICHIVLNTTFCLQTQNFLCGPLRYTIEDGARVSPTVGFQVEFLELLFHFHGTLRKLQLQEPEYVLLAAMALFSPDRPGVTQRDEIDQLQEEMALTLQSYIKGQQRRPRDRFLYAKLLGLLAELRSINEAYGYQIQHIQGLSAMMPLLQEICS
Chain of X-box-binding protein 1 (Homo sapiens) (P17861 whole entry, looked up): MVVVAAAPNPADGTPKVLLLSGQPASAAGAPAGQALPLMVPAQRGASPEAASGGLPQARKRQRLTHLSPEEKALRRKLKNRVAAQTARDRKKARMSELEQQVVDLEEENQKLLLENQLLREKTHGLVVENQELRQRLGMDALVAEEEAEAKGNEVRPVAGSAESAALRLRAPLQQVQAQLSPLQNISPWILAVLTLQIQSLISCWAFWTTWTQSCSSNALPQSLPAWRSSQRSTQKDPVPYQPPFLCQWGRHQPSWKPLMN
Chain of Nuclear receptor subfamily 4 group A member 2 (Homo sapiens) (P43354 whole entry, looked up, the tested form may be a part): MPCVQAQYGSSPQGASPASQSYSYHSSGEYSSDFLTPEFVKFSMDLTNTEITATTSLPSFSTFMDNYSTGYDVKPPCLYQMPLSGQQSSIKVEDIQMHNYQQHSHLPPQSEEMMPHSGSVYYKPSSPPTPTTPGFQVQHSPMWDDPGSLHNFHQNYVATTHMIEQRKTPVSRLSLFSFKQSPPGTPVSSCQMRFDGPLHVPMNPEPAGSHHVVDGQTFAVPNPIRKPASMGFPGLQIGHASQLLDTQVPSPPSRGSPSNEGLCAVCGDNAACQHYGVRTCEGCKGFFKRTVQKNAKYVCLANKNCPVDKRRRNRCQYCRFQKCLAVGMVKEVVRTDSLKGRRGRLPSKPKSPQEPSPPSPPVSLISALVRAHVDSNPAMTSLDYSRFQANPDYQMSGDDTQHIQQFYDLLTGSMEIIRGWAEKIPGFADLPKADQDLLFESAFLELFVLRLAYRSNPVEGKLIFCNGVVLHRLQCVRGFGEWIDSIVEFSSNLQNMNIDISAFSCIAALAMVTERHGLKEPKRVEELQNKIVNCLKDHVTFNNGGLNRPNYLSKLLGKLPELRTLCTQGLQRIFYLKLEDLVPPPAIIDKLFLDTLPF
Chain of Hepatocyte nuclear factor 4-alpha (Homo sapiens) (P41235 whole entry, looked up, the tested form may be a part): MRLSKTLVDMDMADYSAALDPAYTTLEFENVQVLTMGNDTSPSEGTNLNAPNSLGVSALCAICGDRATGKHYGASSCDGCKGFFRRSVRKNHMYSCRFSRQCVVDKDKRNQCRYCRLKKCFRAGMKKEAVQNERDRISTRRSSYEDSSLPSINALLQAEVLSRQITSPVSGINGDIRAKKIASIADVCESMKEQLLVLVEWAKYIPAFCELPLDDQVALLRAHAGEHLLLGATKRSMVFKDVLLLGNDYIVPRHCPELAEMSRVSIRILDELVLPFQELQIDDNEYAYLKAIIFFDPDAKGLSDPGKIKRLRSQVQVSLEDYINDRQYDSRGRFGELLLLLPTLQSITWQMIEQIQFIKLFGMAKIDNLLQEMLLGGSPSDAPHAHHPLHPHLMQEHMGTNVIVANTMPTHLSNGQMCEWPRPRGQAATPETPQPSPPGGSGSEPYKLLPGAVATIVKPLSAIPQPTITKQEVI
Chain of Transcriptional activator Myb (Homo sapiens) (P10242 whole entry, looked up): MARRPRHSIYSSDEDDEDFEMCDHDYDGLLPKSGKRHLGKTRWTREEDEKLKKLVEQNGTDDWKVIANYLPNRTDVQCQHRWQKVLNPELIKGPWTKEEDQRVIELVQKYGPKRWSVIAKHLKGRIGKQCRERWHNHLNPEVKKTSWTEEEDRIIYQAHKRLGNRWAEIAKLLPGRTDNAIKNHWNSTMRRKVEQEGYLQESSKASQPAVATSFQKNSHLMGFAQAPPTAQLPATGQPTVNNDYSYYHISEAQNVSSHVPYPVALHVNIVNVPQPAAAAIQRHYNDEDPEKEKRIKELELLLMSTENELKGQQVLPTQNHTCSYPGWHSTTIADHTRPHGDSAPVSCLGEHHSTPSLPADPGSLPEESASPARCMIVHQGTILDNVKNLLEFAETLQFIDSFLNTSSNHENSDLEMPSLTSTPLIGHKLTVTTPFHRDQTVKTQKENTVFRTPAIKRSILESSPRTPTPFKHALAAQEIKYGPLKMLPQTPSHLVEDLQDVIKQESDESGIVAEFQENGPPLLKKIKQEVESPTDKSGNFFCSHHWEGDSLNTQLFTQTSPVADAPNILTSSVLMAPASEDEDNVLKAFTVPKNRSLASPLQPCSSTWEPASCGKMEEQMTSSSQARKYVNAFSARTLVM
Chain of Oxysterols receptor LXR-alpha (Homo sapiens) (Q13133 whole entry, looked up, the tested form may be a part): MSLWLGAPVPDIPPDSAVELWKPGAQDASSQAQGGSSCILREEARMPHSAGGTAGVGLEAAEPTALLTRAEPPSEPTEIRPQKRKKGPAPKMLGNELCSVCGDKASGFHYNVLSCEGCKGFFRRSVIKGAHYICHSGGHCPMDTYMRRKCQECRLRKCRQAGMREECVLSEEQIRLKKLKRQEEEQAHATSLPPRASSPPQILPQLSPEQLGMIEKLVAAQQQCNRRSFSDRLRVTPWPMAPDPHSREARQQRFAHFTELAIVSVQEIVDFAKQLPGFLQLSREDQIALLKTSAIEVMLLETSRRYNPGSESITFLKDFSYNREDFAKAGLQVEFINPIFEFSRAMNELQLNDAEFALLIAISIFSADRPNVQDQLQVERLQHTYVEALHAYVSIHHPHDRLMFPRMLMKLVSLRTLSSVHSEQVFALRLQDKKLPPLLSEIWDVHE
Chain of Estrogen receptor (Homo sapiens) (P03372 whole entry, looked up, the tested form may be a part): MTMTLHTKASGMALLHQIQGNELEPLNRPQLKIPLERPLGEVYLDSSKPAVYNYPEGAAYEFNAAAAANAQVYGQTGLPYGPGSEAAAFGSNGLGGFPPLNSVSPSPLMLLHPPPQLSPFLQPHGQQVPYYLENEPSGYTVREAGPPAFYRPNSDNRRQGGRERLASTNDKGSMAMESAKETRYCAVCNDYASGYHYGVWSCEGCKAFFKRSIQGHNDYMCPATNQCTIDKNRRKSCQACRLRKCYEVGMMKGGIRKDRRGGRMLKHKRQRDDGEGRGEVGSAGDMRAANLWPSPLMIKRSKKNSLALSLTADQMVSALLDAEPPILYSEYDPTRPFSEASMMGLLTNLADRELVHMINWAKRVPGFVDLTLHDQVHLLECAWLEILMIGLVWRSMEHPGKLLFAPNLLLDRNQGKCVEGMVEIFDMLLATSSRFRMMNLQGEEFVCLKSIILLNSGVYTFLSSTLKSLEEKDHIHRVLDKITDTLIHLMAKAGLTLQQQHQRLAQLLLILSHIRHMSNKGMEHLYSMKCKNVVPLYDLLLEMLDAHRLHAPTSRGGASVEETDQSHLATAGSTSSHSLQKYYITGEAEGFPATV

O=S(=O)(O)CCC(F)(F)C(F)(F)C(F)(F)C(F)(F)C(F)(F)C(F)(F)F
inactive: [1] | [2] | [3] | [4] | [5] | [6] | [7] | [8] | [9] | [10] | [11] | [12] | [13] | [14] | [15] | [16] | [17] | [18] | [19]

OC(CCl)CCl
inactive: [1] | [2] | [3] | [4] | [7] | [8] | [9] | [10] | [20] | [13] | [14] | [15] | [17] | [18] | [19]

NC(=O)N(O)[C@@H]1COc2cc(OCc3ccccc3)ccc21
inactive: [1] | [2] | [3] | [4] | [5] | [7] | [9] | [10] | [11] | [12] | [13] | [14] | [15] | [17] | [18] | [19]

c1ccc2c(c1)-c1cccc3c1c-2cc1ccccc13
inactive: [1] | [2] | [3] | [4] | [7] | [8] | [9] | [10] | [12] | [13] | [14] | [15] | [16] | [17] | [18] | [19]
